A short description of this assay: Vibrio cholerae motility inhibitors, OD read-out (AID 588778). The note with it: stronger effect = higher value.
Setting [1] is: measured here: bacterial viability at 10 ug/mL.

Screen size: about 10,000 compounds; fewer than 10 were called active. The rule behind the calls is not given here. A selection follows.

The inhibition is the drop in the measured response relative to a control, in per cent.

Take `O=C(NCCSCc1ccco1)Nc1ccccc1`: the inhibition is 22.3% (inactive) (concentration not given here) and 0.29% under setting [1].
With `O=C(CSCc1ccc([N+](=O)[O-])cc1)N1CCN(c2cccc(Cl)c2)CC1`, the inhibition is -5.85% (inactive) (concentration not given here) and -3.47% under setting [1].
On to `Cc1cc2[nH]c(=S)n(Cc3ccccc3Cl)c2cc1C`, for which the inhibition reads like this: (concentration not given here) -26.6% (inactive); under setting [1], -12.9%.
Take `O=C(NC(=O)C(Cl)(Cl)Cl)NC1CCCC1`: the inhibition runs as follows: (concentration not given here) -16.4% (inactive); under setting [1], 3.96%.
For the compound `O=C(NC(=S)Nc1ccccc1C(=O)NC1CCCCC1)c1ccco1`, the inhibition is, setting by setting: (concentration not given here) 3.43% (inactive); under setting [1], 7.92%.
As to `CCn1ccc(C(=O)Nc2ccc(C(F)(F)F)cc2Cl)n1`, the inhibition reads like this: (concentration not given here) -7.69% (inactive); under setting [1], -1.52%.
Take `Cc1cc(N2C(=O)CC(Cc3ccc(Cl)cc3)C2=O)no1` (stereo unspecified): the inhibition by setting is: (concentration not given here) 1.86% (inactive); under setting [1], -6.9%.
Take `O=C(CC(NC(=S)Nc1ccccc1)c1ccccc1)c1ccccc1` (stereo unspecified): the inhibition was 15.4% (inactive) (concentration not given here) and 5.66% under setting [1].
For `CC(C)C(C(=O)O)c1ccc([N+](=O)[O-])cc1` (stereo unspecified), the inhibition runs as follows: (concentration not given here) 6.16% (inactive); under setting [1], -2.35%.
Turning to `COc1ccc([N+](=O)[O-])cc1CSc1ccccn1`, the inhibition reads like this: (concentration not given here) -1.69% (inactive); under setting [1], -0.75%.
Regarding `CC(C)CNC(=S)NNC(=O)CC(C)O` (stereo unspecified), the inhibition by setting is: (concentration not given here) 52.6% (inactive); under setting [1], 22.3%.
Regarding `CSCCC(C(=O)O)n1c(-c2ccc3ccccc3n2)n[nH]c1=S` (stereo unspecified), the inhibition by setting is: (concentration not given here) -9.7% (inactive); under setting [1], -4.1%.
Turning to `Cc1ccc(C(C)C)c(OCCSc2nc3ccccc3n2CC(O)CO)c1` (stereo unspecified), the inhibition is, setting by setting: (concentration not given here) 6.25% (inactive); under setting [1], -5.04%.
On the same counts, the results for `O=C(O)CCn1c2ccccc2c2ccccc21` are 15.5% (inactive) and -1.8%.
Take `COc1ccc(NC(=O)c2cc(S(=O)(=O)N3CCOCC3)c(Cl)cc2Cl)c([N+](=O)[O-])c1`: the inhibition reads like this: (concentration not given here) -16.3% (inactive); under setting [1], -8.39%.
Take `O=C(NCc1ccc(Cl)c(Cl)c1)c1ccc(Br)o1`: the inhibition (concentration not given here) is 20.3% (inactive) and the inhibition under setting [1] stood at 4.03%.
As for `COc1ccc2cnn(-c3ccccc3)c(=O)c2c1OC`, the inhibition was 12% (inactive) (concentration not given here) and 4.55% under setting [1].
On to `CCOc1cc(C(=S)N2CC(C)OC(C)C2)cc(I)c1OCC(=O)N1CCCC1` (stereo unspecified), for which the inhibition is, setting by setting: (concentration not given here) 11% (inactive); under setting [1], 5.69%.
Consider `CC(C)(O)C#Cc1ccc(C(=O)NC2CCCCC2)cc1`, for which the inhibition is 12.9% (inactive) (concentration not given here) and 20.2% under setting [1].
As for `Cc1cc(=O)[nH]c2c1cnn2Cc1ccccc1`, the inhibition is, setting by setting: (concentration not given here) 49.6% (inactive); under setting [1], 17.8%.
On to `Cc1c(NC(=O)C2CC(c3c(F)cccc3Cl)=NO2)c(=O)n(-c2ccccc2)n1C` (stereo unspecified), for which the inhibition runs as follows: (concentration not given here) 0.12% (inactive); under setting [1], -4.39%.
`CC1(C(=O)NN2CCOCC2)CC1(Cl)Cl` (stereo unspecified): the inhibition (concentration not given here) was 1.9% (inactive) and the inhibition under setting [1] was -3.31%.
With `CC(=O)c1cccc(NC(=O)C2CC(=O)N(Cc3ccccc3)C2)c1` (stereo unspecified), the inhibition is -14% (inactive) (concentration not given here) and -3.46% under setting [1].
Consider `C#CCOc1c(Br)cc(/C=C/[N+](=O)[O-])cc1OC`, for which the inhibition by setting is: (concentration not given here) 33.7% (inactive); under setting [1], 7.02%.
Take `COc1ccc(C(=O)NCc2ccoc2C(=O)O)cc1`: the inhibition (concentration not given here) was 16.5% (inactive) and the inhibition under setting [1] was 8.04%.
In the case of `O=C(Cn1cnc2ccccc2c1=O)c1ccc(Br)cc1`, the inhibition is, setting by setting: (concentration not given here) -17.8% (inactive); under setting [1], -8.61%.
As to `Cc1cc(C)n2nc(Cc3ccccc3)c(-c3cccc4ccccc34)c2n1`, the inhibition runs as follows: (concentration not given here) 0.73% (inactive); under setting [1], 8.65%.
Take `O=CN1Cc2ccccc2-c2ccccc2C1`: the inhibition was 6.8% (inactive) (concentration not given here) and 3.25% under setting [1].
Regarding `O=C(CNC(=S)NC(=O)c1ccc(F)cc1)c1ccccc1`, the inhibition (concentration not given here) was -64% (inactive) and the inhibition under setting [1] is -21.1%.
Consider `O=C(c1ccccc1Oc1ccc(C(F)(F)F)cc1[N+](=O)[O-])N1CCOCC1`, for which the inhibition was -15.4% (inactive) (concentration not given here) and -2.04% under setting [1].
`CN1CCN(C(=O)c2ccccc2NC(=O)Nc2ccccc2)CC1`: the inhibition was 15.9% (inactive) (concentration not given here) and 1.65% under setting [1].
On to `COc1cccc(/C=C(\C#N)c2ccccc2)c1OC(C)C`, for which the inhibition runs as follows: (concentration not given here) 22.8% (inactive); under setting [1], -2.34%.
On the same counts, the results for `COc1ccc(C2/C(=C(\O)c3ccc(C)cc3)C(=O)C(=O)N2c2ncc(S(=O)(=O)c3ccc([N+](=O)[O-])cc3)s2)cc1` (stereo unspecified) are -0.505% (inactive) and -2.23%.
On to `Cc1cc(NC(=O)CC2C(=O)N(c3ccccc3)C(=S)N2CCc2ccc(F)cc2)no1` (stereo unspecified), for which the inhibition reads like this: (concentration not given here) 13.3% (inactive); under setting [1], 9.96%.
On the same counts, the results for `Cc1ccc(NNC(=O)C(c2ccccc2)c2ccccc2)cc1` are 7.31% (inactive) and 10%.
For `Cc1ccc(CN2CC(C(=O)O)CC2=O)cc1` (stereo unspecified), the inhibition was 14.2% (inactive) (concentration not given here) and -5.3% under setting [1].
`Cc1ccccc1NC(=O)NNc1ccc(F)cc1`: the inhibition reads like this: (concentration not given here) 15.9% (inactive); under setting [1], 1.32%.
On the same counts, the results for `CCOC(=O)c1sc(NC(=O)COc2ccc(Cl)cc2Cl)cc1C` are 19.1% (inactive) and 13.9%.
With `CCOc1ccc2nc(SCC(=O)Nc3ccc4c(c3)OCO4)[nH]c2c1`, the inhibition is 4.79% (inactive) (concentration not given here) and 2.6% under setting [1].
As to `Cn1cc(C2CC(=O)N(c3c(Cl)cccc3Cl)C2=O)c2ccccc21` (stereo unspecified), the inhibition is, setting by setting: (concentration not given here) -0.44% (inactive); under setting [1], 3.05%.
On to `CC12CCC(C(=O)NCc3ccc4c(c3)OCO4)(c3nc4ccccc4nc31)C2(C)C` (stereo unspecified), for which the inhibition by setting is: (concentration not given here) 3.2% (inactive); under setting [1], 0.26%.
On the same counts, the results for `O=[N+]([O-])c1cccc(N2CCOCC2)c1` are 17.3% (inactive) and 4.88%.
On the same counts, the results for `OC(COCc1ccc(Cl)cc1)CN1CCN(c2cccc(Cl)c2)CC1` (stereo unspecified) are 37.3% (inactive) and 11.7%.
On to `COc1ccc(C(=O)CSc2nc(=O)cc(N)n2-c2ccc(C)cc2)cc1OC`, for which the inhibition runs as follows: (concentration not given here) -12% (inactive); under setting [1], -11.4%.
Regarding `O=C(CS(=O)(=O)Cc1ccccc1)N1CCN(Cc2ccc3c(c2)OCO3)CC1`, the inhibition reads like this: (concentration not given here) 12.5% (inactive); under setting [1], 2.65%.
Take `CN(CCc1ccccn1)S(=O)(=O)c1ccccc1`: the inhibition reads like this: (concentration not given here) 4.78% (inactive); under setting [1], -3.86%.
For the compound `COc1ccc(C(=O)ON2C(=O)CCC2=O)cc1I`, the inhibition is, setting by setting: (concentration not given here) 4.65% (inactive); under setting [1], -0.225%.
On to `Cc1cc(NC(=O)c2ccccc2Cl)c(OC(=O)c2ccccc2Cl)cc1C`, for which the inhibition reads like this: (concentration not given here) -5.73% (inactive); under setting [1], -9.05%.
Regarding `O=C(Oc1ccccn1)C1COc2ccccc2O1` (stereo unspecified), the inhibition reads like this: (concentration not given here) -4.64% (inactive); under setting [1], -1.04%.
Take `Cn1nnc2cc(NC(=O)NCc3ccco3)ccc21`: the inhibition by setting is: (concentration not given here) 9.79% (inactive); under setting [1], 6.21%.
With `COc1cc(N2C(=O)c3cccc4c([N+](=O)[O-])ccc(c34)C2=O)ccc1-n1nc(C)cc1C`, the inhibition by setting is: (concentration not given here) 3.2% (inactive); under setting [1], -0.9%.
With `CC(=O)Nc1sc(/C(C#N)=C/c2ccc(N(C)C)cc2)nc1-c1ccc(C)cc1`, the inhibition is 2.79% (inactive) (concentration not given here) and -2.29% under setting [1].
`O=[N+]([O-])c1ccccc1OCCCNCc1ccco1`: the inhibition is, setting by setting: (concentration not given here) 11% (inactive); under setting [1], 4.43%.
Regarding `CC(C)(C)SCCNC(=S)Nc1ccccc1`, the inhibition reads like this: (concentration not given here) 32.6% (inactive); under setting [1], 4.53%.
As for `COC(=O)C1=C(C)N=C2SCCC(=O)N2C1/C=C/c1ccccc1` (stereo unspecified), the inhibition was -20.3% (inactive) (concentration not given here) and -9.41% under setting [1].
On the same counts, the results for `CCSc1ncc(Cl)c(C(=O)Nc2c(C)n(C)n(-c3ccccc3)c2=O)n1` are -0.94% (inactive) and -0.4%.
On the same counts, the results for `CC(=O)N(Cc1cc2ccc(C)cc2[nH]c1=O)c1ccc(C)cc1C` are -16.5% (inactive) and -2.06%.
For the compound `O=C(O)CCCCN1Cc2ccccc2C1`, the inhibition (concentration not given here) is 2.35% (inactive) and the inhibition under setting [1] amounted to 7.06%.
